Source: PubChem BioAssay AID1159580 (chemical genetic matrix, 2015)
The campaign covered roughly 5,500 compounds. About 2,000 (36%) were called active. Roughly 18% stayed inconclusive and do not appear here. Rule as the data show it: active = normalized growth mostly below about 0.91 (no sharp cut-off); inconclusive = no clear call, values can overlap the other calls; inactive = mostly above about 0.92. The list shows a part of the results.

Assay: chemical genetic growth profiling, strain panel (AID 1159580);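 also: tested at 20 µM; growth read once vehicle control cultures reached saturation at 30 °C; 1 = growth at the plate median or of vehicle wells; lower values mean less growth of the strain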
Conditions: S. cerevisiae deletion strains, growth OD

Measured: normalized growth

O=C(Nc1cccc(C(=O)Nc2ccc(S(=O)(=O)O)c3cc(S(=O)(=O)O)cc(S(=O)(=O)O)c23)c1)Nc1cccc(C(=O)Nc2ccc(S(=O)(=O)O)c3cc(S(=O)(=O)O)cc(S(=O)(=O)O)c23)c1
inactive: locus YAL040C, strain CLN3, hits give low values 1.05 | locus YCL061C, strain MRC1 (second series), hits give low values 0.981 | locus YDR150W, strain NUM1, hits give low values 0.976 | locus YDR363W, strain ESC2, hits give low values 1.02 | locus YER002W, strain NOP16, hits give low values 0.968 | locus YMR263W, strain SAP30, hits give low values 0.973 | locus YNL153C, strain GIM3, hits give low values 0.977 | locus YNL175C, strain NOP13, hits give low values 0.978 | locus YNL197C, strain WHI3, hits give low values 0.968 | locus YNL224C, strain SQS1, hits give low values 0.981 | locus YOR083W, strain WHI5 (second series), hits give low values 0.97
